Here are results for 46 molecules from PubChem BioAssay AID1851 (National Center for Advancing Translational Sciences (NCATS), 2009).

As a reminder, the AC50 is the concentration giving half of the maximal activity seen.

SMILES strings stand for the structures. Out of some 16,000 compounds screened, about 5,100 (32%) were called active. Another 25% or so got no clear call; they are omitted. The list shows a part of the results. Unmarked numbers belong to inactive results. Calls come from the whole dose curve; as a rule, active = well fitted curve in the direction sought with a large enough effect; inconclusive = small, poorly fitted or top-dose-only effect, or effect the other way; inactive = no such curve, though single readings can be large or run the other way.
% is set by controls: 0 for no effect and ±100 for the full control effect.

For the test, the target named is Cytochrome P450 3A4 (Homo sapiens) (UniProt P08684). Briefly: Cytochrome panel assay with activity outcomes. The note with it: recombinant CYP, pro-luciferin dealkylation, luminescence, p450-cyp3a4; series mostly up to 57.1 µM; activity, negative = inhibition: at the top concentration. Here is the method: The P450 gene superfamily is involved in the metabolism and clearance of xenobiotics. This assay used various human CYP P450 isozymes to measure the dealkylation of various pro-luciferin substrates to luciferin. The luciferin is then measured by luminescence after the addition of a luciferase detection reagent. Pro-luciferin substrate concentration in the assay was equal to its KM for its CYP P450 isozyme. Inhibitors and some substrates limit the production of luciferin, and decrease measured luminescence.
Cytochrome P450 3A4 (Homo sapiens), sequence (P08684 whole entry, looked up): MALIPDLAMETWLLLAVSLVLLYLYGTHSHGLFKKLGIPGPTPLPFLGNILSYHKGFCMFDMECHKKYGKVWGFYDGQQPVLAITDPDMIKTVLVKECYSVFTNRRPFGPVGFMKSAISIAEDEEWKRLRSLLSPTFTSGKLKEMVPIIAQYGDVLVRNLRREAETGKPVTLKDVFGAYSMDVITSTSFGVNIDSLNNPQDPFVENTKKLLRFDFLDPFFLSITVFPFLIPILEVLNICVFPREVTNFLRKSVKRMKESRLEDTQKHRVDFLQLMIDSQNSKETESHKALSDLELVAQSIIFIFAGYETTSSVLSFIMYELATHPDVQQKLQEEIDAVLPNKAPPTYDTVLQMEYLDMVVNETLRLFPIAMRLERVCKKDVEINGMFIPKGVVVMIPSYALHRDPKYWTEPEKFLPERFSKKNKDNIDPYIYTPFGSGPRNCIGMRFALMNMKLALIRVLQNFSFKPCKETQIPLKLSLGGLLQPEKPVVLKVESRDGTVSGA
NCGC Assay Protocol Summary:
1, Reagent, 2 uL, Isozyme and Pro-Luciferin
2, Library compounds, 23 nl, 40 uM to 0.24 nM dilution series
3, Controls, 23 nl, Isozyme specific inhibitor
4, Reagent, 2 uL, NADPH regeneration solution
5, Incubation time, 60 min, Isozyme specific temperature
6, Reagent, 4ul, Detection reagent
7, Incubation time, 20 min, Isozyme specific temperature
8, Detection, 1 sec, ViewLux luminescent read
The luciferase-based P450-GloTM Screening Systems were obtained from Promega (Madison, WI) for CYP 1A2 (V9770), CYP 2C9 (V9790), CYP2 C19 (V9880), CYP 2D6 (V9890), and CYP 3A4 Luciferin-PPXE (V9910) and were adapted for 1,536-well microplates and an automated protocol. The control compounds furafylline for 1A2 (F124), sulfaphenazole for CYP 2C9 (S0758), ketoconazole for CYP 2C19 (K1003), quinidine for 2D6 (Q3625), and ketoconazole for 3A4 (K1003) were purchased from Sigma Aldrich (St. Louis, MO). Recombinant P450 enzymes were obtained from baculovirus constructs expressed in insect cells (BD/Gentest).
Medium-binding white solid Kalypsys plates used. Mixtures kept on ice. 1A2: 10 nM 1A2, 100 uM Luc-ME, 100 mM KPO4; 2C9: 10 nM 2C9, 100 uM Luc-H, 25 mM KPO4; 2C19: 5 nM 2C19, 10 uM Luc-H EGE, 50 mM KPO4; 2D6: 5 nM 2D6, 30 uM Luc-ME EGE, 100 mM KPO4; 3A4: 10 nM, 25 uM Luc-PPXE. All amounts are reflected in their final concentration, working concentration is 2x.
NADPH regeneration solution: 1.3 mM NADP+, 3.3 mM glucose-6-phosphate, 3.3 mM MgCl2, 0.4 U/mL glucose-6-phosphate dehydrogenase for all isozymes, 200 mM KPO4 for 3A4. Mixture prepared at RT but kept on ice during automated run.
RT incubation in auxilliary plate hotel for 1A2, 2D6, and 3A4; 37C for 2C9 and 2C19.
Keywords: P450, CYP1A2, CYP2C19, CYP2C9, CYP2D6, CYP3A4, Luciferase, MLSMR, MLSCN, NIH Roadmap, qHTS, NCGC
With `Cc1cccc([C@H](C)c2cnc[nH]2)c1C`, the AC50 is 0.158 µM (active).
Consider `CCN1C[C@]2(C)CC[C@@H](O)[C@]34[C@@H]5CC6[C@@H](OC)C[C@@](O)([C@H]5[C@@H]6O)[C@@H](C[C@@H]23)[C@H]14`, for which the “activity, negative = inhibition” value is -4.92%.
On to `CC(N)Cc1ccccc1Sc1ccc(O)cc1` (stereo unspecified), for which the “activity, negative = inhibition” value is 13.2% [at 2.29 µM].
Take `CCC(=O)Nc1ccc(N2CCN(CC)CC2)c(Cl)c1`: the “activity, negative = inhibition” value was -23.4%.
As to `NP(N)(=O)NC(=O)c1ccc(F)cc1`, the “activity, negative = inhibition” value is -7.05%.
Take `COCOc1ccc(Br)cc1C(=O)/C=C\c1ccc2c(c1)OCO2`: the concentration at half-maximal activity (AC50) is 3.16 µM (active).
Same read-out and setting: under `COc1ccc(C(=O)c2c(C)n(CCN3CCOCC3)c3cc(I)ccc23)cc1` stands 5.01 µM (active).
Consider `CN1CCN(c2ccc([N+](=O)[O-])c(N/N=C3\CN4CCC3CC4)c2)CC1`, for which the “activity, negative = inhibition” value was 11.8%.
Regarding `O=C(C[n+]1ccc2ccccc2c1)c1ccc2ccc3ccccc3c2c1`, the activity, negative = inhibition was -29.1% [at 11.4 µM].
On to `CC[N@+]1(C)CCC[C@@H](OC(=O)C(O)(c2ccccc2)c2ccccc2)C1`, for which the activity, negative = inhibition is -15% [at 25.6 µM].
In the case of `Cc1ccc(S(=O)(=O)NCC2CCC(C(=O)N3CCC4(CC3)OCCO4)CC2)cc1` (stereo unspecified), the AC50 is 15.8 µM (active).
On to `C[N+](C)(C)CCCCCC[N+](C)(C)C`, for which the “activity, negative = inhibition” value was -2.76% [at 25.6 µM].
Regarding `O=C(Oc1ccccc1)N1CCC[C@@]2(CCN(C(c3ccccc3)c3ccccc3)C2)C1`, the AC50 was 10 µM (active).
For `COc1ccc2[nH]c(C(=O)c3ccccc3)cc2c1`, the half-maximal activity concentration (AC50) is 7.94 µM (active).
`O=C(COc1ccc2ccccc2c1)N1CCN(CC2CC3C=CC2C3)CC1` (stereo unspecified): the AC50 was 12.6 µM (active).
As for `C[C@H]1[C@H](NC(=O)/C(=N/OC(C)(C)C(=O)O)c2csc(N)n2)C(=O)N1S(=O)(=O)O` (stereo in doubt), the activity, negative = inhibition is 1.53% [at 25.6 µM].
On to `CCc1ccccc1NC(=O)NC1CC2CCC(C1)N2Cc1cccs1` (stereo unspecified), for which the “activity, negative = inhibition” value is -21.2%.
With `CCSc1nnc(C(N)Cc2ccccc2)o1` (stereo unspecified), the half-maximal activity concentration (AC50) is 11.2 µM (active).
In the case of `COc1ccn(C)c(=O)c1C#N`, the activity, negative = inhibition is -6.41% [at 25.6 µM].
For `CCCCCCCCCCCCCC(=O)O[C@H]1[C@@H](C)[C@@]2(O)[C@@H](C=C(CO)C[C@]3(O)C(=O)C(C)=C[C@@H]23)C2C(C)(C)[C@]21OC(C)=O` (stereo partly specified), the concentration at half-maximal activity (AC50) is 25.1 µM (active).
For the molecule `C/C(=C\C=C/[C@@H](C)C(=O)O)[C@H]1CN[C@H](C(=O)O)[C@@H]1CC(=O)O`, the “activity, negative = inhibition” value was -6.56%.
`Fc1ccccc1CCNCc1cccc(Cl)c1Cl`: the AC50 was 0.631 µM (active).
Consider `Cc1cc(C)cc(NC(=S)NC2CC3CCC(C2)N3Cc2ccco2)c1` (stereo unspecified), for which the “activity, negative = inhibition” value is -17.6%.
On to `COc1ccccc1CC1C(=O)C2CCN1CC2` (stereo unspecified), for which the “activity, negative = inhibition” value was -15.5%.
As to `NCCc1c[nH]c2ccc(O)cc12`, the “activity, negative = inhibition” value was -20.5% [at 25.6 µM].
On the same count and under the same terms, the figure for `CC(=O)NBr` is -3.28%.
For `CC(=O)c1ccc2c(c1)N(CCCN(C)C)c1ccccc1S2`, the activity, negative = inhibition is -19.6% [at 25.6 µM].
Turning to `Ic1cncc(OC[C@@H]2CCN2)c1`, the “activity, negative = inhibition” value is -28.9%.
For the molecule `c1cc(CN2CCCC3(CCNCC3)C2)ccn1`, the AC50 was 15.8 µM (active).
Regarding `c1csc(CN2CC[C@@]3(CCCNC3)C2)n1`, the “activity, negative = inhibition” value is -13.6%.
On to `O=[N+]([O-])c1ccc(S(=O)(=O)Cc2ccccc2)c([N+](=O)[O-])c1`, for which the AC50 was 0.316 µM (active).
As to `c1cc(CN2CC3(CCNCC3)C2)ccn1`, the “activity, negative = inhibition” value was -30.5%.
Regarding `O=C(Nc1ccc(C(F)(F)F)cc1)c1cccn(Cc2ccc3c(c2)OC(F)(F)O3)c1=O`, the “activity, negative = inhibition” value was -21.3%.
As to `CC1=C2C(=O)[C@@H]3[C@@H](CC=C4C[C@@H](O)CC[C@@]43C)[C@H]2CC[C@@]12O[C@H]1C[C@H](C)CN[C@H]1[C@@H]2C`, the activity, negative = inhibition was 7.7% [at 11.4 µM].
Take `COc1ccc2cc1Oc1ccc(cc1)C[C@H]1c3cc(c(OC)cc3CCN1C)Oc1c(OC)c(OC)cc3c1[C@@H](C2)N(C)CC3`: the activity, negative = inhibition was -2.4% [at 11.4 µM].
The same measure, in the same setting: under `O=C(CN1CCCCC1)Nc1ccc(Br)cc1C(=O)c1ccccc1Cl` stands -0.765% [at 2.29 µM]; under `c1cncc(CNCCN2CCNCC2)c1`, -5.07% [at 11.4 µM].
Still for that read-out and setting: the figure for `O=[N+]([O-])c1cc(-c2ccc([As](=O)(O)O)cc2)ccc1[As](=O)(O)O` is 9.09% [at 11.4 µM]; for `C[N+](C)(C)[C@H](Cc1c[nH]c(=S)[nH]1)C(=O)O` it is -1.29% [at 11.4 µM]; for `ClCCNc1nc2ccc(Cl)cc2[nH]1` it is 13.4%.
As to `O=C(O)CC[N+](=O)[O-]`, the “activity, negative = inhibition” value is -3.73%.
Turning to `O=C(O)c1ccccc1Nc1cccc(C(F)(F)F)c1`, the activity, negative = inhibition was -0.956% [at 25.6 µM].
In the case of `CCNC(=S)NC1CC2CCCC(C1)N2Cc1ccco1` (stereo unspecified), the activity, negative = inhibition is -6.93% [at 2.29 µM].
In the case of `C[C@@]12CC[C@H](O[C@@H]3O[C@H](CO)[C@@H](O)[C@H](O)[C@@H]3O)C[C@@H]1CC[C@H]1[C@H]2CC[C@@]2(C)[C@@H](C3=CCOC3=O)CC[C@]12O`, the “activity, negative = inhibition” value is 0.209% [at 11.4 µM].
With `CCC1(CC)C(=O)C=CNC1=O`, the activity, negative = inhibition was -11.7% [at 25.6 µM].
In the case of `CN1CCN(c2cc(N3CCCC3)c([N+](=O)[O-])cc2F)CC1`, the “activity, negative = inhibition” value was -9.54%.
